Bioassay records: PubChem BioAssay, several laboratories
Mtb bLac sens: beta-lactam sensitization of Mtb H37Rv | AID 434955 | M. tuberculosis H37Rv growth with meropenem, percent inhibition | 0.27% of 330,000 active | inhibition, % at 25 µM; call rule not given here;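 note: growth measured after seven days incubation then overnight dye step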
RecA intein inh: inhibitors of M. tuberculosis RecA intein splicing; P9WHJ3; cell-free RecA intein splicing, fluorescence; inhibition, % (no concentration beside the values); 0.75% of 290,000 active; AID 2221; in the data active = inhibition above about 30%
Target sequence (P9WHJ3 whole entry, looked up): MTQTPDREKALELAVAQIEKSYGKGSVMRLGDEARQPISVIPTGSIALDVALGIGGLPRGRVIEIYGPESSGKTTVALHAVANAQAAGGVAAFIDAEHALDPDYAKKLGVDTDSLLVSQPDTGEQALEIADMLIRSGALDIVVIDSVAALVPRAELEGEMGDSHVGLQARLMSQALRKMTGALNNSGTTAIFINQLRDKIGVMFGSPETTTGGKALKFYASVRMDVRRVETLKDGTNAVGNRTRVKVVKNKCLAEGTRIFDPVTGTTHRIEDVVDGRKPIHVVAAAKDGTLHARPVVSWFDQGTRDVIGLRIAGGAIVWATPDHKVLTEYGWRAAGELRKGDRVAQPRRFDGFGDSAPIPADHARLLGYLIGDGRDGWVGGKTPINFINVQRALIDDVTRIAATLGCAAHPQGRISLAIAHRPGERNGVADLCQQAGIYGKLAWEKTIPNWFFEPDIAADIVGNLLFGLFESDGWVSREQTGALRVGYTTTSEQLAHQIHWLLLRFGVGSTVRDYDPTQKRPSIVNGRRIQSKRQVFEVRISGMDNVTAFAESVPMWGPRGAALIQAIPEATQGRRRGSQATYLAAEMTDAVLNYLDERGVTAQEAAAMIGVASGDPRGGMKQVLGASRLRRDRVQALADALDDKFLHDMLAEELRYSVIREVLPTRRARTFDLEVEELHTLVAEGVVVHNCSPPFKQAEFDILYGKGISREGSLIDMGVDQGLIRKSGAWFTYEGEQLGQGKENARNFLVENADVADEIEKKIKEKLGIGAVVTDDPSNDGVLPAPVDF
GDH-TPI counter-1: inhibits GDH-TPI coupling enzymes, artifact for Mtb FBA screen; GDH-TPI coupled enzyme counterscreen, NADH absorbance; inhibition, % at 4.8 µM; 1.2% of 360,000 active; AID 588335; in the data active = inhibition above about 30%
CCHF vOTU inh: blocks the CCHF virus ovarian tumor domain protease. CCHFV vOTU protease, Pep-AMC fluorescence. inhibition, % at 11.5 µM. 0.55% of 370,000 active; in the data active = inhibition above about 30%
FBA Mtb inh: inhibitors of M. tuberculosis fructose-bisphosphate aldolase; purified M. tuberculosis FBA, fluorescence read-out; 2.3% of 360,000 active; AID 588726; P9WQA3; inhibition, % at 1 µM
Mtb FBA confirm: confirmation of M. tuberculosis fructose-bisphosphate aldolase inhibitors. purified M. tuberculosis FBA, fluorescence read-out. inhibition, % at 1 µM. shares compounds with FBA Mtb inh. 78% of 5,600 active
GDH-TPI counter-2: inhibits GDH-TPI coupling enzymes, flagging Mtb FBA hits; inhibition, % at 1 µM; 81% of 5,600 active; GDH-TPI coupled enzyme counterscreen, fluorescence; AID 652141; shares compounds with FBA Mtb inh; in the data active = inhibition above about 10%
GDH-TPI DR: counter-screen for M. tuberculosis FBA inhibitors: GDH-TPI dose response; shares compounds with FBA Mtb inh; GDH-TPI coupled enzyme assay, fluorescence, artifact counterscreen; IC50, µM; 79% of 170 active; call rule not given here
Each line names hits and unclear results; the compound was inactive in the other large screens (follow-up assays come after a bar, where shown). Shown are actives, neighbours in structure and some others; about 4.2% of the full set was active somewhere. Cut-off read from the data, not from the text of the source, unless noted: active = inhibition above about 27%; inactive = the rest.

ClCc1nc2ccccc2c2ccccc12	none (no result: RecA intein inh)
COc1cc(C)cc2oc(=O)c(CC(=O)N3CCN(C(=O)C4COc5ccccc5O4)CC3)c(C)c12 (stereo not given)	FBA Mtb inh 103.9 | Mtb FBA confirm 64.3 | GDH-TPI counter-2 54.2
CCOc1ccc2oc(C(=O)OCC(=O)N3CC(C)OC(C)C3)c(C)c2c1 (stereo not given)	FBA Mtb inh 46 (no result: RecA intein inh) | Mtb FBA confirm active | GDH-TPI counter-2 active
CC(=O)Nc1cc(-c2cccc(F)c2)cn2c(-c3ccc(S(C)(=O)=O)cc3)cnc12	FBA Mtb inh 71 (no result: Mtb bLac sens, RecA intein inh) | Mtb FBA confirm active | GDH-TPI counter-2 active
C[C@@H]1CCCCO[C@H](CN(C)Cc2ccccc2)[C@@H](C)CN([C@H](C)CO)C(=O)c2cc(NC(=O)c3ccccc3)ccc2O1	none (no result: Mtb bLac sens, RecA intein inh)
COc1ccccc1Oc1coc2c(CN3CCN(C)CC3)c(O)ccc2c1=O	FBA Mtb inh 80 | Mtb FBA confirm 91 | GDH-TPI counter-2 73
O=c1oc2cc(O)ccc2cc1-c1nc2c(s1)CCc1ccccc1-2	FBA Mtb inh 38 (no result: RecA intein inh) | GDH-TPI counter-2 active
C=CCn1c2ccccc2c(=O)c2cc(C#Cc3cc(OC)cc(OC)c3)ccc21	GDH-TPI counter-1 31, FBA Mtb inh 56 (no result: RecA intein inh) | Mtb FBA confirm inactive | GDH-TPI counter-2 inactive
CCCC(=O)N=C1SC2CS(=O)(=O)CC2N1c1ccc(-c2nc3ccc(C)cc3s2)cc1 (stereo not given)	FBA Mtb inh 53 | Mtb FBA confirm 141 | GDH-TPI counter-2 103
Cc1cc2ncc(-c3cccs3)nc2cc1C	FBA Mtb inh 73 | Mtb FBA confirm 68 | GDH-TPI counter-2 58
CCOC(=O)N1CCC2(CC1)NC(=O)c1ccccc1N2	FBA Mtb inh 85 (no result: Mtb bLac sens, RecA intein inh) | Mtb FBA confirm 37 | GDH-TPI counter-2 25
c1ccc(-n2nnnc2SCc2cn3cccnc3n2)cc1	FBA Mtb inh 43.4 | Mtb FBA confirm 75.7 | GDH-TPI counter-2 57.0
Cc1nn(-c2ccccc2)c2nc(Cl)c(C(=O)O)cc12	FBA Mtb inh 31 | Mtb FBA confirm active | GDH-TPI counter-2 active
Cn1c(=O)c2cc(NC(=S)NC3CCCCC3)ccc2n1Cc1ccc(Cl)cc1	none (no result: Mtb bLac sens, RecA intein inh)
CC1=NCCc2c1[nH]c1cc(O)ccc21	FBA Mtb inh 74 (no result: RecA intein inh) | Mtb FBA confirm 94 | GDH-TPI counter-2 48
COCCCNC(=O)c1cc2c(-c3cccc(OC)c3)nn(C)c2s1	FBA Mtb inh 89 | Mtb FBA confirm 119 | GDH-TPI counter-2 107
O=C(C1CCCN1S(=O)(=O)c1ccc([N+](=O)[O-])cc1)N1CCN(c2ccccc2)CC1 (stereo not given)	none (no result: Mtb bLac sens, RecA intein inh, GDH-TPI counter-1, FBA Mtb inh)
CCOC(=O)N1CCN(C(=O)C[C@H]2C[C@@]3(C(=O)OC)C(=C[C@H](C(C)(C)C)O[C@@H]3C)N(Cc3ccccc3)C2=O)CC1	none (no result: Mtb bLac sens, RecA intein inh, GDH-TPI counter-1, FBA Mtb inh)
COC(=O)[C@]12C[C@H](CC(=O)N3CCC(c4ccccc4)CC3)C(=O)N(Cc3ccccc3)C1=C[C@H](C(C)C)O[C@@H]2C1CC1	none (no result: Mtb bLac sens, RecA intein inh, GDH-TPI counter-1, FBA Mtb inh)
CCCNC(=O)c1oc2ccc3c(c2c1C)C(=O)CC(C)(C)O3	FBA Mtb inh 36 | Mtb FBA confirm 55 | GDH-TPI counter-2 51
CCOC(=O)NN1C(=O)c2ccccc2NC1c1ccc(OC)c(OC)c1 (stereo not given)	FBA Mtb inh 43 | Mtb FBA confirm inactive | GDH-TPI counter-2 inactive
Cc1c(C(=O)N2CCCC(C(F)(F)F)C2)oc2ccccc12 (stereo not given)	none (no result: RecA intein inh)
CC(C)Oc1ccc(/C=C(\C#N)C(=O)NC2CC2)cc1	none
COc1ccc(-c2ccc3nnc(SCC(=O)NCC4CCCO4)n3n2)cc1 (stereo not given)	FBA Mtb inh 34 | Mtb FBA confirm 172 | GDH-TPI counter-2 120
CC(/C=N/NC(=O)CSc1nnc(SCc2ccc(C)cc2)s1)=C\c1ccco1	none (no result: Mtb bLac sens, RecA intein inh, GDH-TPI counter-1, FBA Mtb inh)
N#C/C(=C\c1c(Cl)cccc1Cl)c1nn(-c2ccccc2)c(-n2cccc2)c1C#N	none
COc1ccc(-c2cc3nc(-c4ccccc4)cc(N4CCC(O)CC4)n3n2)cc1	FBA Mtb inh 80 | Mtb FBA confirm 39 | GDH-TPI counter-2 27
O=c1cc(CN2CCN(C/C=C/c3ccccc3)CC2)c2cc(O)c(-c3ccccc3)cc2o1	none
COC(=O)Nc1nnc(-c2ccncc2)s1	FBA Mtb inh 108 | Mtb FBA confirm 59 | GDH-TPI counter-2 56
